Test results reported in ChEMBL document CHEMBL3988442, “University of Dundee, Small-Polar-MMV Screening Library” (2021).
The campaign covered roughly 48,000 compounds. About 13,000 (27%) showed an effect of 50% or more. This is one part of the list.

What follows are molecules tested on Wolbachia pipientis (assay: Anti-Wolbachia Cell-Based Screen). Details: 5 µM.
Assay type: functional
Parameters: scale not given: in the data most compounds retested in dose-response had high values

Structure (SMILES) | Percent Effect [%]
CCc1nc(CN(C)C2CCN(CCCOc3ccccc3)C2)no1 (stereo not drawn) | 76.47
O=C(NCc1cccnc1)N[C@H]1CC[C@@]2(CCC(=O)N2CC2CC2)CC1.O=C(O)C(F)(F)F | 109.8
Cc1noc(C)c1CN(C)c1ncnc2ccccc12 | 85.55
NC(=O)NCC1CCCCN1Cc1nc(-c2ccco2)no1 (stereo not drawn) | 116.5
Cl.Cn1cnc2c(-c3ccccc3)nc(C3CCNCC3)cc21 | -35.46
CCN1CCCC1CNCc1cc2cc(OC)ccc2[nH]c1=O (stereo not drawn) | 59.94
c1cc(-c2nccn2CCc2nc3c(s2)CCC3)ccn1 | 7.441
CS(=O)(=O)NCCc1cccc2cccnc12 | -14.96
CCOCC(=O)N1CCc2c(CN(C)C)nn(C(C)C)c2C1.O=C(O)C(F)(F)F | -22.21
CSCc1nc(CNC(=O)c2cnn(C(C)C)c2)cs1 | -8.764
Cc1ccsc1C(=O)Nc1cc(Br)c(=O)n(C)c1 | -6.468
Cc1ncsc1CCN(C)C(=O)c1ccc(Cn2cnnn2)cc1 | -0.04633
NC1(CNC(=O)c2cc3ccccc3[nH]2)CCCC1 | 106.9
Cc1nc([C@@H]2C[C@@H]3CCN(C(=O)c4ccnnc4)C[C@H]3O2)sc1C | 3.729
Nc1c(N2CCCC2)ncnc1N1CCOCC1 | 108.5
Cc1cc(C)c(CNC(=O)NCc2nnc3n2CCCCC3)c(=O)[nH]1 | -9.467
CSc1ccc2c(C)cc(N[C@@H](C)CO)nc2c1 | -9.02
CNC(=O)c1cccc(C2CNCCN2C(C)=O)c1 (stereo not drawn) | -19.14
O=C(c1ccoc1)N1CCCN(C(=O)c2ccc(C3CCCN3)s2)CC1 (stereo not drawn) | 16.47
Cc1ccc(CN2CCc3ncnc(OC(C)C)c3CC2)s1.O=C(O)C(F)(F)F | -2.547
O=C(Nc1ccc(F)cc1F)NC1(CO)CCOCC1 | -12.95
Cn1cnnc1C1CCCN(C(=O)c2ccc3c(c2)OCCO3)C1 (stereo not drawn) | -7.071
CC(=O)N1N=C(c2ccco2)OC1C(=O)NCCc1ccc(F)cc1 (stereo not drawn) | 117.3
FC(F)(F)CCc1ccnc(NC2CCOC2)n1 (stereo not drawn) | 0.7283
CSCCCN1CCC[C@]2(C(=O)O)CN(c3cnccn3)CC[C@@H]12 | -18.46

Structure (SMILES) | Percent Effect [%]
CCc1noc(C(C)N2CCC(NS(=O)(=O)c3ccccc3)CC2)n1 (stereo not drawn) | -5.336
COc1ccc(CN2CCC3(CCN(c4cccnc4)C3=O)C2)cc1.O=C(O)C(F)(F)F.O=C(O)C(F)(F)F (stereo not drawn) | -2.008
CN(Cc1ccncc1)C(=O)[C@H]1CSCN1C(=O)OC(C)(C)C | 103.4
COc1cc(OC)c(CNC(=O)NCc2ccc(C#N)cc2)c(OC)c1 | 1.359
Cc1noc([C@@H]2C[C@H](NC(=O)Nc3cccc(F)c3)CN2C)n1 | -4.092
Cn1c(C2CCCN2C(=O)CN2CCCC2=O)nc2ccccc21 (stereo not drawn) | 0.4362
CCCc1[nH]n(C)c(=N)c1-c1ccc2c(c1)OCO2 | -1.578
Cc1ccc(C(=O)Nc2cc(C(N)=O)ccc2N2CCCCC2)cc1F | -3.619
COc1ccc(N2CCN(C[C@@H](C)CO)CC2=O)cc1 | -31.81
NC(=O)CN(CC(N)=O)Cc1cccc(Oc2ccccc2)c1 | -1.216
Cc1cccc(N2CCC3(CCCC(=O)N3)CC2)n1.O=C(O)C(F)(F)F | -22.27
CCc1nnc(CN(C)CC2CCCCC2)o1 | 93.73
CC(C)N(C)Cc1cn2c(n1)CN(C(=O)Cc1ccccc1)CC2.O=C(O)C(F)(F)F | 114
Cn1cc(-c2nc(CN3CCN(CCO)CC3)cs2)cn1 | -9.549
COc1ccc(F)c(F)c1CN1CCN(CC(C)C)C(=O)C1C (stereo not drawn) | 1.65
COc1cc2nc3n(c(=O)c2cc1OC)CCN(C(=O)C(C)(C)C)CC3 | 130.5
O=C(COCC1CC1)N1CCN(C(=O)Cc2ccccn2)CC1 | 1.286
Cc1csc(N2CCCN(C(=O)c3cccs3)CC2)n1 | 5.258
COc1ccc2c(c1)OC1(CCN(Cc3ccc(C)cc3)CC1)CC2=O | 104.7
COc1cc(N2CCC3(CCCN(Cc4ccccn4)C3)C2)ncn1.O=C(O)C(F)(F)F (stereo not drawn) | 109.9
COCCCNC(=O)C1CN(C(=O)c2cnccn2)C1 | 10.57
CC(C)(C)NC(=O)NC(=O)CNC(C)(C)c1ccc2c(c1)OCCO2 | 3.102
COC(=O)c1cc(CN2CCC(c3noc(C)n3)CC2)c(C)s1 | 83.77
CC(=O)Nc1nc(CN2CCn3c(C)nnc3C2)cs1 | 106.6
O=C(NCCN1CCOCC1)c1cc2c(s1)CCN2Cc1cccnc1 | -4.667

Structure (SMILES) | Percent Effect [%]
O=C(NCCc1ccccc1)C1CCC(Cn2cnnn2)CC1 (stereo not drawn) | 3.007
COCC(=O)N1CC2(CCN(c3ccccc3)C2)C1 | 10.91
COCCN(CCOC)C(=O)c1sc(C)nc1C | -9.667
O=C(O)C(F)(F)F.OCCN1CCC(F)(F)C2(CCN(c3cnccn3)C2)C1 (stereo not drawn) | 101.7
O=C(c1ccc(F)c(F)c1)N1CCCC(Nc2ccc(F)cc2)C1 (stereo not drawn) | -4.983
Cc1nc(CN(C)Cc2cn[nH]c2-c2ccc(F)cc2)c[nH]1 | 20.15
CC(C)c1nc2n(n1)CC(NCC(=O)N(C)Cc1cccs1)CC2 (stereo not drawn) | -0.7675
CN(CCc1ccccn1)C(=O)c1cnn(-c2ccccc2F)c1N | 110.9
OCCNc1cc(N2CCC(n3cc(C4CCCC4)nn3)CC2)ncn1 | 104
CC(C)Cc1nc(OCC(=O)O)c(C#N)c2c1CCC2 | -8.981
CCc1cc(NC2CCS(=O)(=O)CC2)nc(N2CCCCC2)n1 | -3.09
Cc1nc2cc(F)cc(C(=O)N3CCN(CC(C)O)CC3)c2nc1C (stereo not drawn) | -10.08
COc1ccc(C)cc1CN1CCN(Cc2nccn2C)C(C)C1 (stereo not drawn) | -12.47
O=C(c1coc(COc2cccc(F)c2)n1)N1CC[C@H](O)[C@@H](O)C1 | -11.67
CN(C)C(CNC(=O)c1nc(N2CCOCC2)ncc1Cl)c1cccs1 (stereo not drawn) | 4.739
Cc1noc(C(C)Nc2ccc3oc(=O)[nH]c3c2)n1 (stereo not drawn) | -7.057
CC(=O)N[C@@H]1CN(Cc2ccccc2-n2cccn2)C[C@H]1C(C)C | 1.725
CC(NC(=O)COc1cccc[n+]1[O-])C1CC1 (stereo not drawn) | -6.842
COCCOCCC(=O)N1CCC(c2ccccc2C)C1 (stereo not drawn) | -9.058
CC(C)COCC1CN(Cc2cnn(C)c2)Cc2ncn(C)c21 (stereo not drawn) | 123.1
CC1(c2ccccc2)CCC(=O)N(CCCN2CCOCC2)C1 (stereo not drawn) | 6.196
Cc1nccn1CCCC(=O)N1CCCN(c2cccnn2)CC1 | 66.22
O=C(CCc1nc(Cl)n[nH]1)N1C[C@@H](CN2CCCCC2)[C@@H](CO)C1 | 12.3
Cc1noc(C)c1CNC(=O)N1CCN(Cc2cscn2)CC1 | -4.059
Cc1nonc1OCCNc1ncnc2sc3c(c12)CCNC3 | -7.187

Structure (SMILES) | Percent Effect [%]
CNC(=O)c1sc(C2CCCC2)nc1C | 1.771
Cc1nn(C)cc1S(=O)(=O)N(C)[C@@H]1CCC[C@@H](n2ccnc2)[C@@H]1O | 94.74
CN(Cc1cnn(C)c1)CC1CCCN1c1cccnn1 (stereo not drawn) | 108.8
Cl.O=C(OCC1CCCN1)c1cccc(NC(=O)c2ccco2)c1 (stereo not drawn) | -13.38
CN(C)C(=O)Cc1ccc(NC(=O)c2cn(C)nn2)cc1 | -4.709
COCCOCCNC(=O)N1CCc2c(F)ccc(F)c2C1 | -0.5371
Cc1nc2cc(=O)[nH]n2c(C)c1CNC(=O)C(C)Cc1ccccc1 (stereo not drawn) | -3.98
CN(CC(=O)NCC(F)(F)F)C(=O)c1ccc(C(=O)OC(C)(C)C)cc1 | 91.82
N#Cc1nccnc1NC1CCN(c2c(F)cccc2F)C1 (stereo not drawn) | 7.205
COc1cc(N2CCn3cc(CNc4ccccn4)nc3C2)ncn1 | 0.6158
CCc1ncc(C(=O)N2CCCC(c3nccn3CCOC)C2)cn1 (stereo not drawn) | -9.089
O=C(O)C(F)(F)F.O=C(c1cccc(Cl)c1)N1CC[C@H]2[C@H]1CCN2CC1CC1 | -19.81
CC(C)CN1C(=O)C2(CCN(Cc3ccc(F)cc3)C2)c2ccccc21 (stereo not drawn) | 132
CCOCCCn1c(NC(=O)c2cc(C)on2)nc2ccccc21 | 95.91
O=C(Cc1ccccc1)N1CC[C@@H]2CNS(=O)(=O)[C@@H]2CC1 | -4.028
CCc1nc(C2CCCN2C(=O)c2ncoc2CC)no1 (stereo not drawn) | 6.406
CC(C)[C@H]1COC(=O)N1CC(=O)N1CCCN(C(=O)c2ccoc2)CC1 | -24.24
Cc1ccc(S(=O)(=O)N(C)CC(N)=O)c(Cl)c1 | 2.18
Cc1nnc([C@@H]2CC[C@@H]3[C@@H](CCN3S(C)(=O)=O)O2)o1 | 4.456
Cc1ccc(N2CCc3ncnc(N(C)C)c3CC2)nn1 | 103.7
CCSc1ccccc1C(=O)NCCn1nc(-n2cncn2)ccc1=O | 112
C[C@H]1C(=O)NC[C@H]2CN(CCc3ccccc3)C[C@H]21.O=C(O)C(F)(F)F | 113.2
COCCC(=O)N1CCCC1c1csc(Nc2ncccn2)n1 (stereo not drawn) | 107
